RBX1-CUL1 inh – inhibitors of human ROC1-CUL1 ubiquitin ligase activity; in vitro K48 di-Ub FRET, acceptor:donor ratio, 45 min; AID 1347404; inhibition, % at 10 µM; 0.6% of 140,000 active; P62877+Q13616; in the data active means inhibition above about 25%
Target sequence (P62877 whole entry, looked up): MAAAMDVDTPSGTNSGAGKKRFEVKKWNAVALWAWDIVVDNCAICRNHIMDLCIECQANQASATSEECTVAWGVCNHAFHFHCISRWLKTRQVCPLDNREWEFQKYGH
Target sequence (Q13616 whole entry, looked up): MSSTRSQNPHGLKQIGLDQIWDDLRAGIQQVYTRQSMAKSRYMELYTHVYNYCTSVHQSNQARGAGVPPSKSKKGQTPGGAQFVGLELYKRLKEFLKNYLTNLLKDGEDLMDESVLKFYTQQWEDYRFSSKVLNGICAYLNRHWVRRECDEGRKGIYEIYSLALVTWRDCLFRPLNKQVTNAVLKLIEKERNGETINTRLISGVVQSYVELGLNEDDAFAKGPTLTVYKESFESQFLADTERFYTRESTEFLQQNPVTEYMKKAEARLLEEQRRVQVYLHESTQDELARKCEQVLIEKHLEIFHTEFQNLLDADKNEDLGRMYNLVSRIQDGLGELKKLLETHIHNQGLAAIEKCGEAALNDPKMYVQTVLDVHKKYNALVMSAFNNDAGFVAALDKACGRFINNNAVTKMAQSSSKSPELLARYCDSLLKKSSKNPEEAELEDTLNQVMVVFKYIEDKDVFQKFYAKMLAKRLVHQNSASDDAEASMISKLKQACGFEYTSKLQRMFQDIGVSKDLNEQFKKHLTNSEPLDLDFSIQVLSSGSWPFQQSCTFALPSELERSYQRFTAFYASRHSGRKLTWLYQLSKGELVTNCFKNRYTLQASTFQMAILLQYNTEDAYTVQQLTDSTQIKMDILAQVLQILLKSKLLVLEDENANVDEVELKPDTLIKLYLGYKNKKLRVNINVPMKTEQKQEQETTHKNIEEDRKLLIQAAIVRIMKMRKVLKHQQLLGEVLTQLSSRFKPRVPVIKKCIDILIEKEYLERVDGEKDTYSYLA
Active calls of the source: *. Shown is part of a subset that was picked to be rich in hits.

SMILES | RBX1-CUL1 inh
CC1=NN(c2nc(-c3ccc(Br)cc3)cs2)C(=O)C1N=Nc1ccc(Oc2ccccc2)cc1 (centres undefined) | 1
CCCN1C(=O)/C(=C/c2ccc(Br)o2)SC1=Nc1ccc(OCC)cc1 | -8
CS(=O)(=O)C(C(=O)c1ccccc1)C(=O)c1ccccc1 | -5
CCOC(=O)C1=C(C)N=c2s/c(=C\c3cc(Cl)cc(Cl)c3O)c(=O)n2C1c1ccccc1Cl (centres undefined) | -29
S=C(NCCc1ccccn1)c1ccccc1 | 6
COc1cc(/C=C2\SC(=Nc3ccccc3Cl)NC2=O)ccc1OCC(=O)O | 5
O=c1oc2c(cc(NS(=O)(=O)c3ccc(Br)cc3)c3ccccc32)s1 | 2
CC(C)c1ccc(N2C(=O)/C(=C/c3ccc(Sc4ccccc4)o3)C(=O)NC2=S)cc1 | 97*
c1ccc2oc(SCCCCCCSc3nc4ccccc4o3)nc2c1 | -5
Cc1ccccc1N1C(=O)/C(=C/c2cccn2-c2cccc(C(=O)O)c2)C(=O)NC1=S | 102*
COCCN1C(=O)/C(=C/c2ccccc2OCc2cccc(C(=O)O)c2)SC1=Nc1ccccc1 | 68*
O=C1N(Cc2cccc(F)c2F)CCCC1(O)CNCC1CCCCC1 (centres undefined) | 11
CCN1CC=C2C(C#N)C(=N)C(C#N)(C#N)C(c3cccc(F)c3)C2C1 (centres undefined) | 47*
CC(=O)CSc1nc2scc(-c3ccc(C)o3)c2c(=O)n1-c1ccccc1 | -5
COc1cc(C)nc2cc(C(F)(F)F)ccc12 | 2
CCc1ccc(-n2nnc(C(=O)Nc3cccc(C)c3)c2C)cc1 | 5
CSc1ccc(C2C3=C(CC(C)(C)CC3=O)N(c3sc4c(c3C#N)CCCCC4)C(=N)C2C#N)cc1 (centres undefined) | -2
COC(=O)C1C(C)=NC(=O)NC1c1cccc(OC)c1OC (centres undefined) | 9
O=C1c2ccccc2C(=O)C1C(c1ccc(F)cc1)c1ccc(F)cc1 | 13
CCc1ccccc1NC(=O)c1ccc([N+](=O)[O-])o1 | -12
CC(C)CC(=O)N1CCN(S(=O)(=O)c2cccs2)CC1 | 2
Nc1ccc2c(c1)C/C(=C/c1ccco1)C2=O | 31*
O=[N+]([O-])c1ccccc1OCC#CCO | -5
O=[N+]([O-])c1cc(Cc2ccccc2)cc(C=Nc2ccc(O)c(-c3nc4ccccc4o3)c2)c1O | -5
Cc1ccc(N2C(=O)/C(=C/c3cccn3-c3cccc(C(=O)O)c3)C(=O)NC2=S)c(C)c1 | 97*
SMILES | RBX1-CUL1 inh
O=C(c1nc2sccn2c1CN1CCN(c2ncccn2)CC1)N1CCCCC1 | 7
CCCCCCc1ccsc1C1C=NC(=O)NC1=O (centres undefined) | 7
CCc1ccc(OCc2n[nH]c(=S)n2CC)cc1 | 7
CC/C(=N\NC(=O)c1cc(-c2ccc(C)s2)nc2ccccc12)c1ccc(C)s1 | -4
COc1ncccc1C(=O)N1CCC(C(Cc2ccccc2F)N(C)C(=O)c2cccs2)CC1 (centres undefined) | 1
Cc1c(C(=O)CSc2ccccc2)c2ccccc2n1C | 3
O=C(C=C1SCCS1)/C=C/c1ccco1 | 5
Brc1nsc(SCSc2nc(Br)ns2)n1 | 33*
CCOc1cc(/C=C2/SC(=O)N(C(C)C)C2=O)c(Br)cc1OCC(=O)Nc1ccccc1 | 2
O=C(O)C1CC=CCC1C(=O)Nc1ccc(N2CCN(CCO)CC2)cc1 (centres undefined) | 3
O=C1Oc2cccnc2C(=O)C1C(c1ccc(Cl)cc1)C1C(=O)Oc2cccnc2C1=O (centres undefined) | 38*
Cn1ccnc1CC(N)c1ccccc1 (centres undefined) | 6
Cc1ccc([C@@H]2Nc3c(ccc(C(=O)O)c3C)[C@@H]3C=CC[C@@H]32)cc1 | 97*
Cc1nn(C)cc1C(C)NC(=O)c1c(Cl)c(C)nn1C (centres undefined) | -3
CCOC(=O)c1ccc(N2NC(=O)/C(=C/c3cccc(OC(=O)c4cccs4)c3)C2=O)cc1 | 67*
CCSc1nc2sc3c(c2c(=O)n1-c1ccccc1C)CCC3 | 0
O=C1/C(=C/c2cccc(Cl)c2Cl)SC(=S)N1c1cccc(Cl)c1 | -9
CCOC(=O)N1c2ccccc2N(C(=O)OCC)C1(C#N)CC | 10
Fc1ccc(-c2nn3c(-c4ccco4)nnc3s2)cc1 | 0
O=C(CCC1CCCC1)Nc1cccnc1Cl | 4
Cc1ccc(CCC(=O)NC2CC2)cc1 | 3
CCOC(=O)c1ccc(N2NC(=O)/C(=C/c3ccc(-c4ccc(Br)cc4C(=O)O)o3)C2=O)cc1 | 98*
O=C1Nc2cc(Cl)ccc2Sc2ccccc21 | -6
CCc1sc(C(=O)N2CC(C)OC(C)C2)cc1Br (centres undefined) | -2
COc1ccc2[nH]c3c(c2c1)CCNC3c1ccccc1Cl (centres undefined) | -1
SMILES | RBX1-CUL1 inh
CCOc1cc(C(c2c(C)[nH][nH]c2=O)c2c(C)[nH][nH]c2=O)ccc1OC(=O)c1ccccc1F | -7
N=C1/C(=C/c2cccc(OC(=O)c3ccc(F)cc3)c2)C(=O)N=C2SC(c3cccs3)=NN12 | 28*
COc1ccc(-c2cc(C(F)(F)F)n3nc(C(=O)NCc4ccco4)c(Br)c3n2)cc1 | 29*
O=c1[nH]n(-c2cc(Cl)cc(Cl)c2)c(O)c1C=C1C=Nc2ccccc21 | -1
COc1ccc(S(=O)(=O)Nc2cc(SCc3ccccc3)c(O)c3ccccc23)cc1 | 2
O=c1ccccc2c(/C=C/c3ccc(Cl)cc3Cl)nn(-c3ccccc3)c12 | 26*
CC(=O)Nc1ccc2occc2c1 | -12
Cc1ccc(NC(=O)c2ccccc2Br)c(C)c1 | -6
COC(=O)c1c(C)sc(-c2c(-c3ccc(OC)c(F)c3)[nH]c3c2c(=O)n(C)c(=O)n3C)c1O | 3
O=C(O)c1cc(F)c(F)cc1C(=O)O | -4
CCc1ccc(/C=C2\C(=O)NN(c3ccc(C)cc3)C2=O)cc1 | 45*
O=C(c1coc(COc2cccc3cnccc23)n1)N1CCCC1 | 1
Cc1cccc2c1OC(=O)C(C(c1ccc(Cl)cc1)C1C(=O)Oc3c(C)cccc3C1=O)C2=O (centres undefined) | 78*
CCc1ccc(N=C2NC(=O)/C(=C\c3cc(Cl)c(OCC#N)c(OC)c3)S2)cc1 | 8
COC(=O)c1ccc(/C=C/C(=O)c2ccc3c(c2)OCCO3)cc1 | -1
Cc1nc2ncc3c(=O)n(CCc4ccccc4)ccc3n2n1 | -2
COc1cc(/C=C2/C(=O)N(c3ccccc3)N=C2C)ccc1OCc1ccc(F)cc1 | 10
C(#Cc1ccccc1)CSc1nc2ccccc2s1 | 10
Cc1ccc2c(c1)nnn2S(=O)(=O)c1ccc(C(C)(C)C)cc1 | 0
N#Cc1ccc(N2CCN(c3nccnc3C#N)CC2)cc1 | 2
Cc1cccc(C(=O)N2CCC(N3CCCC(C(=O)NC4CC4)C3)CC2)c1 (centres undefined) | 11
CC1=NN(C(N)=S)C(=O)C1N=Nc1nccs1 (centres undefined) | -5
COc1ccc(C(=O)Nc2ccc(Cl)c(-c3nc4ccccc4o3)c2)cc1[N+](=O)[O-] | 11
O=C(Nc1ccn(Cc2ccccc2)n1)c1cc2nc(-c3ccc(Cl)s3)cc(C(F)(F)F)n2n1 | -7
Cc1ccc(-c2nn3c(-c4cccs4)c(C#N)cnc3c2Br)cc1 | 0
CCOC(=O)c1ccc(N2C(=O)C(CC(=O)Nc3ccc(OC)cc3)N(NC(=O)c3cccc(F)c3)C2=S)cc1 (centres undefined) | 7
